# Values joined by “and” are separate entries in the source; they are usually repeats but may differ in a detail not shown here. Equal values may be shown once. Results filed as inconclusive are left out. More than one record can exist for a structure, and the calls need not agree. Active and inactive are the calls of the source. The calls were made as follows, unless noted: active = hit-call score of the fitted dose curve at least 0.9, where 1 is the maximum; inconclusive = response in the unintended direction; inactive = score below 0.9.
# Assays:
# [1] = read-out: UDP glucuronosyltransferase (UGT1A1), UGT1A1 (gene 54658); experiment: LTEA_HepaRG_UGT1A1: Life Technologies and Expression Analysis (LTEA) Assay for UDP glucuronosyltransferase (UGT1A1) using HepaRG (AID 2283538; active = hit-call score of the fitted dose curve at least 0.9, where 1 is the maximum; inactive = score below 0.9); details: mRNA level, 48 h; actives raise or lower the signal
# Method in brief: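 UGT1A1 transcript level, measured by qRT-PCR with three housekeeping genes for normalization, after 48 h treatment of human HepaRG cells (0.5% DMSO, duplicates, up to 100 uM, half-log steps, 8 points). Curves fit both directions against DMSO baseline.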
# [2] = read-out: UDP glucuronosyltransferase (UGT1A6), UGT1A6 (gene 54578); experiment: LTEA_HepaRG_UGT1A6: Life Technologies and Expression Analysis (LTEA) Assay for UDP glucuronosyltransferase (UGT1A6) using HepaRG (AID 2283539; active = hit-call score of the fitted dose curve at least 0.9, where 1 is the maximum; inactive = score below 0.9); details: mRNA level, 48 h; actives raise or lower the signal
# Method in brief: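 Expression was quantified by TaqMan qRT-PCR on Fluidigm arrays with ACTB/GAPDH/POLR2A normalization and bidirectional fitting against 0.5% DMSO. HepaRG cells (~100,000/well) were treated in duplicate for 48 h at eight half-log concentrations up to 100 uM in serum-free induction medium.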
# [3] = read-out: X-box binding protein 1 (XBP1), XBP1 (gene 7494); experiment: LTEA_HepaRG_XBP1: Life Technologies and Expression Analysis (LTEA) Assay for X-box binding protein 1 (XBP1) using HepaRG (AID 2283540; active = hit-call score of the fitted dose curve at least 0.9, where 1 is the maximum; inactive = score below 0.9); details: mRNA level, 48 h; actives raise or lower the signal
# Method in brief: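 XBP1 transcript by qRT-PCR (housekeeping-normalized: ACTB, GAPDH, POLR2A) after 48 h chemical treatment of HepaRG cells, 8-point half-log series topping at 100 uM, vehicle 0.5% DMSO. Gain and loss of signal fitted relative to DMSO.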
# [4] = LTEA_HepaRG_LDH_cytotoxicity: Cytotoxicity Assessment in the Life Technologies and Expression Analysis (LTEA) Assay (AID 2283563);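 as to AC50: LDH activity released into spent culture medium as a marker of cell death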
# Method in brief: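 LDH release into culture medium read after 48 h chemical treatment of HepaRG cells. Duplicate wells, eight-point half-log series topping at 100 uM, 0.5% DMSO vehicle and baseline.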
# [5] = ATG_XTT_Cytotoxicity: Cytotoxicity Assessment in the Attagene TRANS-FACTORIAL HepG2 Assay (AID 2283584);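 as to AC50: cells exposed to compound for 24 h before reading; active means loss of viability signal versus DMSO baseline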
# Method in brief: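 Viability endpoint from XTT after 24 h chemical exposure of reporter-transfected human HepG2 liver cells; signal loss fitted relative to DMSO negative control.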
# [6] = biological target: Cellular tumor antigen p53 (Homo sapiens) (UniProt P04637); experiment: TOX21_p53_BLA_p2_ratio: Tox21 HCT-116 p53 Agonism Beta-lactamase Assay, Ratio, Phase 2 (AID 2283592)
# Method in brief: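 Read-out is the blue/green (460/530 nm, 405 nm excitation) ratio after 2 h CCF4-AM loading, fitted as gain versus DMSO. Compounds, pinned at 217-fold dilution from DMSO stocks, stayed 16 h on HCT-116 beta-lactamase reporter cells seeded 5 h earlier.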
# [7] = biological target: Cellular tumor antigen p53 (Homo sapiens) (UniProt P04637); experiment: TOX21_p53_BLA_p3_ratio: Tox21 HCT-116 p53 Agonism Beta-lactamase Assay, Ratio, Phase 3 (AID 2283596)
# Method in brief: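 Cells were seeded at 4000/well, rested 5 h at 37C, then dosed with DMSO compound solutions (217-fold dilution) for 16 h. CCF4-AM substrate was loaded for 2 h at room temperature, and the 460/530 nm emission ratio was fitted for gain of signal versus DMSO.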
# [8] = biological target: Cellular tumor antigen p53 (Homo sapiens) (UniProt P04637); experiment: TOX21_p53_BLA_p5_ratio: Tox21 HCT-116 p53 Agonism Beta-lactamase Assay, Ratio, Phase 5 (AID 2283599)
# Method in brief: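 HCT-116 p53-bla cells (4000/well) plated 5 h, dosed with compound (217-fold DMSO dilution) for 16 h at 37 C; CCF4-AM substrate 2 h at room temperature. Activity is the 460/530 nm emission ratio (405 nm excitation), fitted in gain-of-signal direction versus DMSO.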
# [9] = biological target: Cellular tumor antigen p53 (Homo sapiens) (UniProt P04637); experiment: TOX21_p53_BLA_p4_ratio: Tox21 HCT-116 p53 Agonism Beta-lactamase Assay, Ratio, Phase 4 (AID 2283601)
# Method in brief: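 HCT-116 p53 beta-lactamase reporter cells (4000/well) preincubated 5 h, then compound (217-fold dilution of DMSO stock) for 16 h at 37C. CCF4-AM substrate added 2 h at room temperature; 460/530 nm emission ratio fitted upward versus DMSO.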
# [10] = Tanguay_ZF_120hpf_MORT_legacy: (Legacy) Oregon State University Tanguay Lab 120 Hour Post-fertilization zebrafish Assay for Mortality (AID 2283633);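 as to AC50: fitted as increase in binary mortality versus DMSO negative control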
# Method in brief: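 Static waterborne exposure from 6 to 120 hpf at 28C of single dechorionated wild-type (5D) embryos per well, 0.64% DMSO final. Death recorded present/absent by brightfield at 24 and 120 hpf.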
# [11] = Tanguay_ZF_120hpf_YSE_legacy: (Legacy) Oregon State University Tanguay Lab 120 Hour Post-fertilization zebrafish Assay for Yolk Sac Edema (AID 2283634);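 also: actives raise the incidence of yolk sac edema above the DMSO baseline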
# Method in brief: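 Presence or absence of yolk sac edema was recorded at 120 hpf in surviving larvae. These were wild-type Tropical 5D embryos, chorion removed at 4 hpf, held in static exposure at 28C from 6 hpf with 0.64% DMSO vehicle.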
# [12] = Tanguay_ZF_120hpf_EYE_legacy: (Legacy) Oregon State University Tanguay Lab 120 Hour Post-fertilization zebrafish Assay for Eye Malformation (AID 2283636);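 also: binary presence or absence of eye malformation scored by brightfield in 120 hpf larvae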
# Method in brief: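 5D wild-type embryos, pronase-dechorionated at 4 hpf; static exposure 6–120 hpf, 28C, dark; DMSO 0.64% final; 5uM trimethyltin chloride positive control. Binary eye-defect scoring at 120 hpf; dead embryos not scored.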
# [13] = Tanguay_ZF_120hpf_SNOU_legacy: (Legacy) Oregon State University Tanguay Lab 120 Hour Post-fertilization zebrafish Assay for Snout Malformation (AID 2283637)
# Method in brief: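 Binary brightfield scoring of snout malformation at 120 hpf. Dechorionated 5D wild-type embryos, one per well, static exposure from 6 hpf at 28C, sealed and dark; final DMSO 0.64% (vol/vol), DMSO as baseline; 5uM trimethyltin chloride positive control.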
# [14] = Tanguay_ZF_120hpf_JAW_legacy: (Legacy) Oregon State University Tanguay Lab 120 Hour Post-fertilization zebrafish Assay for Jaw Malformation (AID 2283638);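 as to AC50: active means more embryos with jaw malformation than DMSO controls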
# Method in brief: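 Binary jaw-malformation call at 120 hpf by brightfield microscopy. Embryos (Tropical 5D strain, chorion removed at 4 hpf) were dosed statically at 6 hpf, one per well, at 28C with 0.64% DMSO. Embryos that died were not scored.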
# [15] = Tanguay_ZF_120hpf_OTIC_legacy: (Legacy) Oregon State University Tanguay Lab 120 Hour Post-fertilization zebrafish Assay for Otic Vesicle Malformation (AID 2283639)
# Method in brief: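 Binary scoring of otic vesicle defects at 120 hpf in zebrafish (Tropical 5D) held under static exposure at 28C, sealed and shaded, with final DMSO 0.64%. Embryos dying by 24 or 120 hpf excluded; fitted positively against DMSO.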
# [16] = TOX21_p53_BLA_p3_viability: Viability Assessment in the Tox21 HCT-116 p53 Agonism Beta-lactamase Assay, Phase 3 (AID 2283593);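 also: cells exposed to compound for 16 h before reading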
# Method in brief: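 HCT116 cells, 4000/well, dosed 5 h after plating by pin transfer (217-fold dilution from DMSO stock) and incubated 16 h at 37C, 5% CO2. Viability read as ATP luminescence with CellTiter-Glo after 30 min at room temperature.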
# [17] = TOX21_p53_BLA_p4_viability: Viability Assessment in the Tox21 HCT-116 p53 Agonism Beta-lactamase Assay, Phase 4 (AID 2283597);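 also: hits lower the luminescence signal meaning cytotoxicity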
# Method in brief: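 Cytotoxicity as reduced cellular ATP (CellTiter-Glo luminescence, 30 min room temperature), measured in the same wells following the CCF4 FRET p53 reading. Human HCT-116 cells received compounds in DMSO (217-fold dilution) for 16 h.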
# [18] = Tanguay_ZF_120hpf_AXIS_legacy: (Legacy) Oregon State University Tanguay Lab 120 Hour Post-fertilization zebrafish Assay for Body Axis Malformation (AID 2283635)
# Method in brief: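 Binary scoring of axis defects at 120 hpf under brightfield, fitted positive versus DMSO. Tropical 5D embryos, chorion removed by pronase at 4 hpf, were singly exposed in sealed, dark plates at 28C from 6 hpf; DMSO 0.64% final.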
# [19] = TOX21_p53_BLA_p5_viability: Viability Assessment in the Tox21 HCT-116 p53 Agonism Beta-lactamase Assay, Phase 5 (AID 2283600)
# Method in brief: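 Viability came from CellTiter-Glo ATP luminescence, read after 30 min at room temperature. Before this, HCT-116 p53-bla cells (4000/well) had 16 hours of compound exposure at 37C, with DMSO stocks diluted 217-fold on transfer.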
# Chain of Cellular tumor antigen p53 (Homo sapiens) (P04637 whole entry, looked up): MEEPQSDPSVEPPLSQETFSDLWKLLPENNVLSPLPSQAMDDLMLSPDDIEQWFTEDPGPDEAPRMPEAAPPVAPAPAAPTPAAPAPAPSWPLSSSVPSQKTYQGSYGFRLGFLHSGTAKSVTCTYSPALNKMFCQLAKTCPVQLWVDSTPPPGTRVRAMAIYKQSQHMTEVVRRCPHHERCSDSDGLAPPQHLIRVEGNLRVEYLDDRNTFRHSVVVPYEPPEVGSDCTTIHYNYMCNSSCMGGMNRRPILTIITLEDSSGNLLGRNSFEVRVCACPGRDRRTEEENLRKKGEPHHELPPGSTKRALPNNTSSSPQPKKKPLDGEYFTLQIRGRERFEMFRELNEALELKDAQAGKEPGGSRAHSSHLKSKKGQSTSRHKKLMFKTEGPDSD
structure (smiles),measurement,setting,value
CC1=C(/C=C/C(C)=C/C=C/C(C)=C/C(=O)O)C(C)(C)CCC1,AC50,[1],13 µM (active)
same,AC50,[2],16.9 µM (active)
same,outcome,[3],inactive
same,outcome,[4],inactive
same,outcome,[5],inactive
same,outcome,[6],inactive
same,AC50,[7],85.7 µM (active)
same,outcome,[7],inactive
same,AC50,[8],86.9 µM (active)
same,outcome,[8],inactive
same,outcome,[9],inactive
same,AC50,[10],1.54 µM (active)
same,AC50,[11],0.214 µM (active)
same,AC50,[12],0.0999 µM (active)
same,AC50,[13],0.183 µM (active)
same,AC50,[14],0.144 µM (active)
same,AC50,[15],0.211 µM (active)
NC(=O)N1C(=O)C(C(=O)c2cc(Cl)cs2)c2cc(F)c(Cl)cc21 (stereo unspecified),AC50,[1],38.7 µM (active)
same,AC50,[2],57 µM (active)
same,AC50,[3],12.9 µM (active)
same,AC50,[4],15.8 µM (active)
same,outcome,[6],inactive
same,outcome,[16],inactive
same,AC50,[7],2.59 µM (active)
same,outcome,[17],inactive
same,AC50,[8],7.17 µM (active)
same,AC50,[9],14 µM (active)
same,AC50,[10],1.44 µM (active)
same,outcome,[18],inactive
same,outcome,[12],inactive
same,outcome,[13],inactive
same,outcome,[14],inactive
same,outcome,[15],inactive
CCc1ccc(CCOc2ccc(CC3SC(=O)NC3=O)cc2)nc1 (stereo unspecified),AC50,[1],12.2 µM (active)
same,outcome,[2],inactive
same,outcome,[3],inactive
same,outcome,[4],inactive
same,outcome,[5],inactive
same,outcome,[6],inactive
same,outcome,[7],inactive
same,outcome,[17],inactive
same,outcome,[8],inactive
same,outcome,[9],inactive
same,outcome,[10],inactive
same,outcome,[18],inactive
same,outcome,[12],inactive
same,outcome,[13],inactive
same,outcome,[14],inactive
same,outcome,[15],inactive
CC[C@H](c1ccc(O)cc1)[C@@H](CC)c1ccc(O)cc1,AC50,[1],83.3 µM (active)
same,outcome,[2],inactive
same,AC50,[3],85.6 µM (active)
same,AC50,[5],144 µM (active) and 133 µM (active) and 164 µM (active)
same,outcome,[5],inactive
same,AC50,[6],66.6 µM (active)
same,outcome,[6],inactive
same,AC50,[7],14.4 µM (active)
same,outcome,[7],inactive
same,AC50,[17],57.8 µM (active)
same,outcome,[17],inactive
same,AC50,[8],67.1 µM (active)
same,outcome,[8],inactive
same,AC50,[9],60.1 µM (active)
same,outcome,[9],inactive
same,outcome,[10],inactive
same,outcome,[18],inactive
same,outcome,[12],inactive
same,outcome,[13],inactive
same,outcome,[14],inactive
same,outcome,[15],inactive
OC1CCC(C2CCCCC2)CC1 (stereo unspecified),outcome,[1],inactive
same,outcome,[2],inactive
same,outcome,[3],inactive
same,outcome,[4],inactive
same,outcome,[5],inactive
same,outcome,[6],inactive
same,outcome,[16],inactive
same,outcome,[7],inactive
same,outcome,[8],inactive
same,outcome,[19],inactive
same,outcome,[9],inactive
same,outcome,[10],inactive
same,outcome,[18],inactive
same,outcome,[12],inactive
same,outcome,[13],inactive
same,outcome,[14],inactive
same,outcome,[15],inactive
N#C[C@@H]1CC(F)(F)CN1C(=O)CNC1CC2CCC(C1)N2c1ncccn1 (stereo partly specified),outcome,[1],inactive
same,outcome,[2],inactive
same,outcome,[3],inactive
same,outcome,[4],inactive
same,outcome,[17],inactive
same,outcome,[9],inactive
same,outcome,[10],inactive
same,outcome,[18],inactive
same,outcome,[12],inactive
same,outcome,[13],inactive
same,outcome,[14],inactive
same,outcome,[15],inactive
COCC(C)O (stereo unspecified),outcome,[1],inactive
same,outcome,[2],inactive
same,outcome,[3],inactive
same,outcome,[4],inactive
same,outcome,[5],inactive
same,outcome,[6],inactive
same,outcome,[7],inactive
same,outcome,[17],inactive
same,outcome,[8],inactive
same,outcome,[19],inactive
same,outcome,[9],inactive
same,outcome,[10],inactive
same,outcome,[18],inactive
same,outcome,[12],inactive
same,outcome,[13],inactive
same,outcome,[14],inactive
same,outcome,[15],inactive
